Assay outcomes from PubChem.
Hits are enriched below; roughly 11% of the tested compounds scored in any of these assays.
HPGD inh – blocks human HPGD enzyme activity; P15428; purified HPGD, NADH fluorescence kinetic, PGE2 substrate; Potency, µM, inactives show at the top dose activity change, negative = inhibition, most hits filed as inhibitors; 150,000 compounds, 4.3% hits; also: potency is read from the fitted curve at half-maximal effect; % is scaled to controls: 0 for no effect and ±100 for the full control effect
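NADH formation kinetics: reaction with 30 uM PGE2 and 1 mM NAD+ (final), 20 nM enzyme, Tris-HCl pH 8 with Tween 20, after 15 min compound preincubation at room temperature. Fluorescence change, last versus first of five reads.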
PNC inhibitor – blocks assembly of the perinucleolar compartment | PC3M PTB-GFP, PNC prevalence imaging, 16 h; stronger effect = lower value | activity change (PNC), negative = inhibition, % at 10 µM | 140,000 compounds, 3.1% hits;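 active = readout at or below -70, meaning at least 70% loss of cells showing the perinucleolar compartment, a nuclear body marking cancer cells; inconclusive = readout between -30 and a set limit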;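 also: plate controls were DMSO wells for no effect and camptothecin positive control wells for full effect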
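Read-out is percentage of cells bearing a perinucleolar compartment, from automated 20x imaging of fixed, Hoechst-stained PC3M PTB-GFP cells. Cells were seeded 4 h, then exposed 16 h to compound (23 nl of library stock) in duplicate plates.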
ALDH1A1 inh-1 – inhibitors of human aldehyde dehydrogenase 1A1. Purified ALDH1A1, NADH fluorescence, propionaldehyde substrate. P00352. 220,000 compounds, 7.3% hits. Potency, µM (top dose mostly 75.3 µM), without a hit: at the top dose activity, negative = inhibition, actives largely listed as inhibitors;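 also: potency is read from the fitted curve at half-maximal effect; plate controls were no enzyme wells and a reference inhibitor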
Target sequence (P00352 whole entry, looked up): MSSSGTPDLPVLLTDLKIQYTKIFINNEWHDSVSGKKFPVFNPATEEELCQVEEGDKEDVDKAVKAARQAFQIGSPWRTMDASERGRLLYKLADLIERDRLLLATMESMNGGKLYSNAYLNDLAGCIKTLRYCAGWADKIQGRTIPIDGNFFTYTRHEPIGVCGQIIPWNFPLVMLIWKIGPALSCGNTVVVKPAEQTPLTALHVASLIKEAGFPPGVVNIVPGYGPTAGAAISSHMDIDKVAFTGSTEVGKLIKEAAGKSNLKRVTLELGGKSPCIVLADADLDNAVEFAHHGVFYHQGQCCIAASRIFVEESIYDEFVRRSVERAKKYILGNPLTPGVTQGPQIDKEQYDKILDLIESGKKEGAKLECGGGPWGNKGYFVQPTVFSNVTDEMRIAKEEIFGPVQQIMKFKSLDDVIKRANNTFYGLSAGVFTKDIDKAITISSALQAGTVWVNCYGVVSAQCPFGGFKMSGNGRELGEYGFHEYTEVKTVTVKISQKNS
ALDH1A1 inh-2 – Blocks ALDH1A1 NADH production, follow-up | AID 493210 | shares compounds with ALDH1A1 inh-1 | 90 compounds, 90% hits | purified ALDH1A1, NADH fluorescence, propionaldehyde/NAD+ | Potency, µM (top dose mostly 57.1 µM), without a hit: top-dose activity change, negative = inhibition, most hits filed as inhibitors; calls by dose curve
Numbers without * were called inactive; ? = inconclusive; · = not tested or not shown; [ ] = remark or other dose. Unless noted, calls follow the shape of the dose curve; as a rule, active = well fitted inhibition curve with a large enough effect (not every such curve was filed as active); inconclusive = small, poorly fitted or top-dose-only effect, or another doubt; inactive = no such curve, though single readings can be large or run the other way.

SMILES	HPGD inh	PNC inhibitor	ALDH1A1 inh-1	ALDH1A1 inh-2
CNc1ccc(/C=C/C(=O)c2ccc(C)cc2)cc1[N+](=O)[O-]	-17%	?	17%	·
CC(C)CO/N=C1/C[C@@H](O)[C@@H](O)[C@@H]2[C@H]3C(=O)N(c4ccc(F)cc4F)C(=O)[C@@H]3CC[C@@H]12	·	·	-3%[13.5 µM]	·
COCCN1Cc2c(sc(C)c2C)N(C(=O)c2ccccc2)C1	-6%	-3	12%	·
CCC(Sc1nc2cc(OC)c(OC)cc2c(=O)n1Cc1ccco1)C(=O)NCCOC (stereo unspecified)	-12%	17	0.79µM*	0.25µM*
Cc1ccc(S(=O)(=O)NCC2CCC(C(=O)O)CC2)cc1 (stereo unspecified)	-12%	4	?	·
N#Cc1ccc(OCC(=O)NCCc2ccccn2)cc1	-5%	?	-4%	·
CCc1ccc(NC(=O)C(CC)Sc2nc3cc4c(cc3c(=O)n2Cc2ccco2)OCO4)cc1 (stereo unspecified)	-8%	-17	0.4µM*	0.22µM*
Cc1cccc(C(=O)Nc2cccc(OCC(=O)O)c2)c1	·	·	2%	·
Cc1nccc(-c2cc(-c3ccc(Cl)cc3Cl)no2)n1	·	·	1%	·
CC(C)(C)CNCCO	-1%	·	11%[13.5 µM]	·
O=C(CN1CCN(C2CCCCC2)CC1)Nc1ccccc1-c1ccccc1	0%	-18	6.3µM*	?
O=S(=O)(Nc1nccs1)c1cnc(Cl)c(Br)c1	-13%	-11	?	·
Cc1c(NC(=O)CSc2nnnn2Cc2ccccc2)c(=O)n(-c2ccccc2)n1C	-4%	-1	3%	·
Cc1ccc(CN2CCN(/N=C\C=C\c3ccccc3)CC2)cc1	·	·	-5%	·
CCN(CC)c1nc2n(c(=O)n1)CCN2CC	0%	24	0%	·
O=C1C(=O)N(Cc2ccc(Cl)c(Cl)c2)c2ccccc21	-27%	·	0.05µM*	0.079µM*
O=c1cc(CSc2ccc(Cl)cc2)nc(N2CCCCC2)[nH]1	·	14	1%	·
CCN(CC)C(=O)CSc1nc2ccccc2c(=O)n1CCC(=O)NCc1ccc(F)cc1	?	3	1µM*	2µM*
CCCCCC#CCC#CCC#CCC#CCCCC(=O)O	-12%	19	-10%	·
COc1ccc([N+](=O)[O-])cc1NC(=O)C(C)N1CCN(C(=O)c2ccco2)CC1 (stereo unspecified)	·	·	1.3µM*	3.2µM*
